Data from publication doi:10.1101/2025.02.07.636106.

These substances were tested against EEA1 (UniProt Q15075) (assay: cross-linking mass spectrometry). Settings: DMTMM.
Sequence of EEA1 (Q15075 whole entry): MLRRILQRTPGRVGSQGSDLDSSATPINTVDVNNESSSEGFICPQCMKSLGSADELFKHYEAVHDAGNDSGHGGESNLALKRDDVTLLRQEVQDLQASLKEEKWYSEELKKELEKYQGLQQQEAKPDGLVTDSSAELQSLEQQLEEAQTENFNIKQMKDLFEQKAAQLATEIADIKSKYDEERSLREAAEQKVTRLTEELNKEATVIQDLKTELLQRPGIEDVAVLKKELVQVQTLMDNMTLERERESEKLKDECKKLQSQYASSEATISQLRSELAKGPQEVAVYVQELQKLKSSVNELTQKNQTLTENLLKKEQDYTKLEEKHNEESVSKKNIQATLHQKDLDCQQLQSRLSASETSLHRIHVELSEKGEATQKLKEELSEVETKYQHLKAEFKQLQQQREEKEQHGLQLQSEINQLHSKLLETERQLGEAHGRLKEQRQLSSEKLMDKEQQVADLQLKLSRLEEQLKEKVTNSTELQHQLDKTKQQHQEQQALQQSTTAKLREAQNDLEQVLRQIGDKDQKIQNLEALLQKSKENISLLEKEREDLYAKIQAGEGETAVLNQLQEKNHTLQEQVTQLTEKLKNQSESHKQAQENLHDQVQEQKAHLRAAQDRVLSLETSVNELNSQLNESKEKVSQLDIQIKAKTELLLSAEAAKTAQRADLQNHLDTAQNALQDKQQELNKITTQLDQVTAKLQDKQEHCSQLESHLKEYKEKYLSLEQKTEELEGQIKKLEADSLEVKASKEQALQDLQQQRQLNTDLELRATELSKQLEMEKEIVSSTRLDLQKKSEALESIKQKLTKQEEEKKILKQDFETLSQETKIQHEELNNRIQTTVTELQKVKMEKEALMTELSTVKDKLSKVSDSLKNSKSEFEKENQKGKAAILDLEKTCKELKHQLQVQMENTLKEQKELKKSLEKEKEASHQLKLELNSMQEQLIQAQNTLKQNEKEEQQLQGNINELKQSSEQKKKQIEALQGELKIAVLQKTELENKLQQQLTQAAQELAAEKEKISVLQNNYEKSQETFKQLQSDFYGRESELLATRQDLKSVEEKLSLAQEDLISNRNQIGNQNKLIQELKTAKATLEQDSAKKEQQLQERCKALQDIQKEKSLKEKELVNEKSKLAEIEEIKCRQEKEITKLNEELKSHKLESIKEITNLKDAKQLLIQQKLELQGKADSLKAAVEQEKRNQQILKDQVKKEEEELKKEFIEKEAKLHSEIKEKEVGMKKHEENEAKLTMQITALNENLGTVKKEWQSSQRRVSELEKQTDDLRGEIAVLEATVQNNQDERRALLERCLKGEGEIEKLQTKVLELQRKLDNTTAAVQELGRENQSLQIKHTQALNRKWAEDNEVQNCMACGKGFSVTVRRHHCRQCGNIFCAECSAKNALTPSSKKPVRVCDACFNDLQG

Sequence of ACADL, P28330 (P28330 whole entry): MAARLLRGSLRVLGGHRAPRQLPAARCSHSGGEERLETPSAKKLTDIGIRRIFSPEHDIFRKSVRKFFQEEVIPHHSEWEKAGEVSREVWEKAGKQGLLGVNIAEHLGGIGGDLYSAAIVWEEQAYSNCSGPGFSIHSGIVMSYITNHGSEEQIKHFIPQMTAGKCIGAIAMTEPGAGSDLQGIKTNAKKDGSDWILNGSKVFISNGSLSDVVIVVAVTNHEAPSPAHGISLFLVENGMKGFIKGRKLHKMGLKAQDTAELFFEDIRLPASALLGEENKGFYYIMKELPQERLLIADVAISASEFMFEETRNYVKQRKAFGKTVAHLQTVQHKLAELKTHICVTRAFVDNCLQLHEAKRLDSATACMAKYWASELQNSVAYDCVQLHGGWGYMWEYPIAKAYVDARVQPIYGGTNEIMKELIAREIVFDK
Sequence of RAB9A, P51151 (P51151 whole entry): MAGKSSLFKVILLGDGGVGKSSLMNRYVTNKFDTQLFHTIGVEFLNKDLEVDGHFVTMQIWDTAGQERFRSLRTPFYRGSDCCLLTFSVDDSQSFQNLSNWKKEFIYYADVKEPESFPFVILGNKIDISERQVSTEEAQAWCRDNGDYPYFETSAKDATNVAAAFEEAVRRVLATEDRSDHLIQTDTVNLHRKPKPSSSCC
Sequence of ZNF638, Q14966 (Q14966 whole entry): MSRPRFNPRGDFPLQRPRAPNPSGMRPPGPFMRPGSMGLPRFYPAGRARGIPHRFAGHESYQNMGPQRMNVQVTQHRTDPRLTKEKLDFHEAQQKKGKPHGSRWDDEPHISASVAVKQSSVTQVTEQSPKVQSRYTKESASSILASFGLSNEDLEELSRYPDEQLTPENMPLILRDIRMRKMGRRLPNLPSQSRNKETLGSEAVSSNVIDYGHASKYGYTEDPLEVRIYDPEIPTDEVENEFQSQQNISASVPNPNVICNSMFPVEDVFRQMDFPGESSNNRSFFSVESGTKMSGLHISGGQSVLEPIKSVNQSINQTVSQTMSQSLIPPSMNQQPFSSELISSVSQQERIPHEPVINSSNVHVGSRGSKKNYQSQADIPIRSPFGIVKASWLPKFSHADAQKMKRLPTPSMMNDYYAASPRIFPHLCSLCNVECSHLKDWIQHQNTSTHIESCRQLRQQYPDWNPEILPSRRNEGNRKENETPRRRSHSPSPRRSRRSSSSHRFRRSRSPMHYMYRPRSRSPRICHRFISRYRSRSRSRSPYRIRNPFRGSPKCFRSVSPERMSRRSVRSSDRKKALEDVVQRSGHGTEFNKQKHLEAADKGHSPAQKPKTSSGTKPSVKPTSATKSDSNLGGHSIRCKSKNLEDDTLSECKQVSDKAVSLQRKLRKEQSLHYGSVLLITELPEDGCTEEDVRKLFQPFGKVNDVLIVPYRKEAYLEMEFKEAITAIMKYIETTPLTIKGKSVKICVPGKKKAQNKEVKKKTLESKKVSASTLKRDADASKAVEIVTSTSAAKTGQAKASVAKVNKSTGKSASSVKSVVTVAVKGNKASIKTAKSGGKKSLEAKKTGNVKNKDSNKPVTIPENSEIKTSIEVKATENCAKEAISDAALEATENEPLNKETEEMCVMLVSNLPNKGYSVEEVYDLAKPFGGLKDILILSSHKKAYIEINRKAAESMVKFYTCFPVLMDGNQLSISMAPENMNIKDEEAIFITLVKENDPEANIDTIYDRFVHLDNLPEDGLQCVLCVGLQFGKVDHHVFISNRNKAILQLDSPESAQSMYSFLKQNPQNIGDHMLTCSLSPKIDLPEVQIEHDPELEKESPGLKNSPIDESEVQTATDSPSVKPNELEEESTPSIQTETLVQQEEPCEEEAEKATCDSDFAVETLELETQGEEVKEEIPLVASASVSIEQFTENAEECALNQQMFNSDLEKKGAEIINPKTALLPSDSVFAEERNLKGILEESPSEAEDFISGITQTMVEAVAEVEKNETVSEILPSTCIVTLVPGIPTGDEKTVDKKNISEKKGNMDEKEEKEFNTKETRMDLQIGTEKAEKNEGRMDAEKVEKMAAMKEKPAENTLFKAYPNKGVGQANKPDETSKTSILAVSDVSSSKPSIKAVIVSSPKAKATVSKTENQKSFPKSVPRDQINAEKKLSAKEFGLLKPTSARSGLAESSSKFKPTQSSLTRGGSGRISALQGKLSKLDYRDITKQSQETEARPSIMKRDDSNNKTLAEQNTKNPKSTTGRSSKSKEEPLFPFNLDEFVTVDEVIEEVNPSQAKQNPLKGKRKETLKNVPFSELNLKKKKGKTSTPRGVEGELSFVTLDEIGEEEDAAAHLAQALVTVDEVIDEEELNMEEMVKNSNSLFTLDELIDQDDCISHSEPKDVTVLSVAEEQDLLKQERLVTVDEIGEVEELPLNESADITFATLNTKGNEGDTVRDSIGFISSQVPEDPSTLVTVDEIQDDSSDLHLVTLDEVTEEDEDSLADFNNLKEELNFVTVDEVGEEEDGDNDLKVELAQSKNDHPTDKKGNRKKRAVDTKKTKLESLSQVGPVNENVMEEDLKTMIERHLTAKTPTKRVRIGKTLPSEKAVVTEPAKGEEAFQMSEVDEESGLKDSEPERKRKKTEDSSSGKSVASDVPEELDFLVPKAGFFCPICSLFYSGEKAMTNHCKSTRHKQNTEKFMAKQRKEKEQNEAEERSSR
Sequence of TPM4, P67936 (P67936 whole entry): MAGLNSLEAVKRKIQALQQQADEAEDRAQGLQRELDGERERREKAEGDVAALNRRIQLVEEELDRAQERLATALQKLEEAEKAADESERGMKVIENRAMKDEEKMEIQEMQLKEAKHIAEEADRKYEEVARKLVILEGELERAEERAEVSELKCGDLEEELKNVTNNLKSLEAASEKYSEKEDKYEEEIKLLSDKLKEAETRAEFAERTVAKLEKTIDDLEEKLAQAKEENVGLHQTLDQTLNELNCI

Substance | cross-linked residues
DMD, P11532 | E2453 - K227
ZNF638, Q14966 | K951 - E91
ACADL, P28330 | K92 - D1321
NEB, P20929 | K8264 - E1248

Same assay, conditions: DSSO

Substance | cross-linked residues
TPM4, P67936 | K215 - K370
DST, Q03001 | K3770 - K995
ROCK2, O75116 | K780 - K303
RAB9A, P51151 | K4 - K1340
